Shown are actives, neighbours in structure and some others; about 0.84% of the full set was active somewhere.
LRH-1 inv ag: suppresses constitutive activity of human LRH-1; HEK293T StAR-luciferase reporter, LRH-1 transfected, 24 h; inhibition, % at 3.6 µM; actives 0.13% (n = 360,000);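 active means inhibition above the mean inhibition of all tested compounds plus 3 SD, cut at about 73% in these data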
NR2F2 inh: inhibitors of human COUP-TFII (NR2F2); inhibition, % at 8.6 µM; HEK293T NGFI-A luciferase reporter, luminescence; P24468; AID 686940; actives 0.7% (n = 370,000);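 active means inhibition above a per-plate cutoff, mean inhibition of test wells between control levels plus 3 SD, cut at about 38% in these data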;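 further: cells cotransfected with COUP-TFII expression vector driving the NGFI-A reporter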
NCOA3 inh: inhibitors of human steroid receptor coactivator 3 (SRC3); HEK293 GAL4-SRC3 luciferase reporter, luminescence; inhibition, % at 3.6 µM; Q9Y6Q9; actives 0.17% (n = 360,000);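 active means inhibition above a per-campaign cutoff, the mean of all compounds plus 3 SD, cut at about 60% in these data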;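 further: higher means less SRC3-driven luciferase light from the GAL4 reporter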
Target sequence (Q9Y6Q9 whole entry, looked up, the tested form may be a part): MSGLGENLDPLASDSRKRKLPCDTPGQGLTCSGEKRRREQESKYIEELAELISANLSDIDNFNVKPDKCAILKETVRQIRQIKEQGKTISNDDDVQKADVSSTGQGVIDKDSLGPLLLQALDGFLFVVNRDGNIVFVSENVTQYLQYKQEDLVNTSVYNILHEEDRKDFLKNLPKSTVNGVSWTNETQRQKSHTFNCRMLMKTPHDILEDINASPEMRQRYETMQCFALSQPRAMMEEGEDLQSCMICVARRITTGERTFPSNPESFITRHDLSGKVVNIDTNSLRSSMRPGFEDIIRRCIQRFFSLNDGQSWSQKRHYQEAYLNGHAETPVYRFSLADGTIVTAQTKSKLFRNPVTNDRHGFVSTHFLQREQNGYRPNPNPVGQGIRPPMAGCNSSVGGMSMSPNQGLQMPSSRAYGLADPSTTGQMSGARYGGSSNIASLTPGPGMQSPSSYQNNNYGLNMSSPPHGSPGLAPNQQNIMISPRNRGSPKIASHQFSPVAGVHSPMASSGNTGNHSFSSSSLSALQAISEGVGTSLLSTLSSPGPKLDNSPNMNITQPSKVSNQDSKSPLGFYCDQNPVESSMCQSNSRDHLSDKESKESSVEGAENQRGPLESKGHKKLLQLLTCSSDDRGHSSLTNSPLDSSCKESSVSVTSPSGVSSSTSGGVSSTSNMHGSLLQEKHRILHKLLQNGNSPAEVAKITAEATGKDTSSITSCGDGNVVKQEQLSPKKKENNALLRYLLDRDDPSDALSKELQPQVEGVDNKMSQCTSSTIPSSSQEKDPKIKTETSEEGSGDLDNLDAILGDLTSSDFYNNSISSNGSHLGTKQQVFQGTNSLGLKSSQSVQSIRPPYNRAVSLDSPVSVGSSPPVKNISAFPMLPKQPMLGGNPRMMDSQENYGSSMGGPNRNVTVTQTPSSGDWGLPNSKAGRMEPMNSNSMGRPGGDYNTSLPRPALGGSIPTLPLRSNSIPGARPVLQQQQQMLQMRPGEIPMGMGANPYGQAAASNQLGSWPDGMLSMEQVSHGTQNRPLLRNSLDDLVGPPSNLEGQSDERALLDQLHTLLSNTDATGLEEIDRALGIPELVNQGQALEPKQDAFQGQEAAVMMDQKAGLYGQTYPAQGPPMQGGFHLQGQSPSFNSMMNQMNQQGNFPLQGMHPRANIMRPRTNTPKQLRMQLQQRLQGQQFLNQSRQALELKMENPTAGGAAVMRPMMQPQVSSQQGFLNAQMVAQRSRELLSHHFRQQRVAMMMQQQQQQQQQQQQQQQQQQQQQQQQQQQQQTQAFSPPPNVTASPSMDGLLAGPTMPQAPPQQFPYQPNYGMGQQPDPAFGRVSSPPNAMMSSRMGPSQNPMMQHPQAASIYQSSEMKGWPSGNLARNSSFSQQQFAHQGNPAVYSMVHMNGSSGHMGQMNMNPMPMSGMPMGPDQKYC
SRC1 inh: inhibitors of human steroid receptor coactivator 1 (SRC1). Q15788. HEK293 GAL4-SRC1 luciferase reporter, luminescence. inhibition, % at 3.6 µM. actives 0.12% (n = 360,000);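 active means inhibition above the campaign mean plus 3 SD, with each screening campaign given its own cutoff, cut at about 60% in these data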
NCOA2 inhibitor: human SRC2 (NCOA2) inhibition; HEK293 GAL4-SRC2 luciferase reporter, luminescence; inhibition, % at 9 µM; Q15596; actives 0.17% (n = 370,000);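 active means inhibition above the mean inhibition of all tested compounds plus 3 SD, set per campaign, cut at about 52% in these data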
VP16 Luc counter: VP16 inhibition counter-screen for COUP-TFII; HEK293 Gal4-VP16 luciferase reporter, luminescence; AID 687007; actives 25% (n = 2,500); inhibition, % at 8.5 µM; shares compounds with NR2F2 inh; in the data active means inhibition above about 13%
COUP-TFII conf: COUP-TFII (NR2F2) inhibition, confirmation assay | shares compounds with NR2F2 inh | actives 45% (n = 2,500) | HEK293 NGFI-A luciferase reporter, luminescence | inhibition, % at 8.5 µM;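 active means mean inhibition over three repeats above a set limit taken from the earlier primary screen, cut at about 38% in these data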
Large screens that a line does not name were inactive (follow-up assays come after a bar, where shown).

Cc1nn(C)c(C)c1NC(=O)COc1ccc(Cl)cc1Br	NR2F2 inh 51.2 | VP16 Luc counter inactive | COUP-TFII conf 50.4
Cc1ccc(CCNc2ncnc(Cl)c2N)cc1	NR2F2 inh 64 | VP16 Luc counter inactive | COUP-TFII conf 49
CC(C)(C)c1ccc(C(=O)NCCOc2ccccc2F)cc1	NR2F2 inh 53 | VP16 Luc counter inactive | COUP-TFII conf 46
CCCCNC(=O)O[C@H]1CC[C@@]23CCCN2C(=O)CCC[C@H]3[C@H]1C	none (no result: LRH-1 inv ag, NCOA3 inh, SRC1 inh, NCOA2 inhibitor)
O=C(c1ccoc1)N1CCN(c2cc(-c3ccccc3)nc3cc(-c4ccccc4)nn23)CC1	none
COc1ccccc1NS(=O)(=O)c1ccc(C)c(C(=O)NC2CCN(Cc3ccccc3)CC2)c1	NR2F2 inh 46.5 | VP16 Luc counter inactive | COUP-TFII conf inactive
CC[C@H]1/C(=C/c2ccccc2)N2C(=O)C[C@H](c3ccccc3)N=C2N1C	none (no result: LRH-1 inv ag, NCOA3 inh, SRC1 inh, NCOA2 inhibitor)
Cc1cc(CNC(=O)c2cccc([N+](=O)[O-])c2C)c2ccccc2n1	NR2F2 inh 64 | VP16 Luc counter inactive | COUP-TFII conf 55
CCC(C)(C)C1CCc2[nH]nc(C(=O)NC3CCCC3)c2C1 (centres undefined)	none
C=C1C(=O)OC2C1CCC(C)C1C=CC(=O)C12C (centres undefined)	none
CCN(CC)S(=O)(=O)c1ccc(/C=C/C(=O)O)cc1	none
Cc1cccnc1CCNC(=O)c1ccc(OC2CCN(Cc3ccccn3)CC2)cc1	none
CCOC(=O)[C@]12CCCCC/C=C\1N(CCc1ccc(Cl)cc1)C(=O)[C@H]2CC(=O)N1CCSCC1	none (no result: LRH-1 inv ag, NCOA3 inh, SRC1 inh)
CC(C)(C)c1ccc(Oc2ccc(N)cn2)cc1	NR2F2 inh 78, NCOA2 inhibitor 86 | VP16 Luc counter 76 | COUP-TFII conf 67
COc1cccc(/C=C/C(=O)OCC(=O)N2CCCC2)c1OC	NCOA3 inh 86
O=C(CCc1ccccc1-c1ccccc1CCNC(=O)c1cccc(F)c1)NCc1ccccc1	none (no result: LRH-1 inv ag, NCOA3 inh, SRC1 inh)
CC(C)(C)c1ccc(C(=O)O/N=C(\N)c2ccccn2)cc1	LRH-1 inv ag 88, NR2F2 inh 95, NCOA3 inh 88, SRC1 inh 90, NCOA2 inhibitor 86 | VP16 Luc counter 74 | COUP-TFII conf 101
O=C(Sc1cccc2cccnc12)c1ccc(F)cc1	NR2F2 inh 43 (no result: LRH-1 inv ag, NCOA3 inh, SRC1 inh) | VP16 Luc counter 47 | COUP-TFII conf 44
C=CCn1c(COc2cccc(C)c2C)nnc1SCC(=O)N1CCN(c2ccccc2)CC1	NR2F2 inh 44 | VP16 Luc counter inactive | COUP-TFII conf 38
CC(C)C[C@H](NC1(C(=O)NC2CCCCC2)CCOCC1)C(=O)NCC(c1ccccc1)c1ccccc1	none (no result: LRH-1 inv ag, NCOA3 inh, SRC1 inh, NCOA2 inhibitor)
CCc1c(-c2ccccc2)ncn1Cc1cccc(-c2ccccc2)c1	none (no result: NCOA3 inh, SRC1 inh)
O=C(NCc1cccnc1)C1CCC(c2ccc(Cl)cc2)CC1 (centres undefined)	NR2F2 inh 41 | VP16 Luc counter inactive | COUP-TFII conf 55
Cc1ccc(-c2nc(-c3ccccn3)no2)cc1Cl	none
CC(C)(C)c1ccc(C(=O)N2CCCCCC2=O)cc1	NR2F2 inh 85.8, NCOA2 inhibitor 86.9 | VP16 Luc counter 80.6 | COUP-TFII conf 76.4
OC1(Cc2ccccc2)CCN(c2ncnc3sccc23)CC1	NR2F2 inh 71.0 (no result: LRH-1 inv ag, NCOA3 inh, SRC1 inh, NCOA2 inhibitor) | VP16 Luc counter inactive | COUP-TFII conf 61.7
N/C(=N\OC(=O)c1ccccc1)c1ccccn1	none
C(=N\Nc1ccc2ccccc2n1)/c1ccc2c(c1)OCCO2	NR2F2 inh 64 | VP16 Luc counter 38 | COUP-TFII conf 70
O=C(CCc1nnc(-c2ccc(-c3ccccc3)cc2)o1)NCCc1ccccn1	NR2F2 inh 43, NCOA2 inhibitor 59 | VP16 Luc counter inactive | COUP-TFII conf inactive
Cc1ccc(C(=O)N/N=C/c2ccc([N+](=O)[O-])s2)cc1	NR2F2 inh 53, NCOA2 inhibitor 83 | VP16 Luc counter 84 | COUP-TFII conf 93
CCOc1ccc(-n2c(-c3ccccc3)c[n+]3c2CCCCC3)cc1	NR2F2 inh 66.9 | VP16 Luc counter inactive | COUP-TFII conf 48.7
COc1ccc(N2C[C@@]3(O)CC[C@@H](O)[C@@H](OC)[C@@H]3[C@@]2(C)[C@H](O)CC=C(C)C)cc1	none (no result: LRH-1 inv ag, NCOA3 inh, SRC1 inh)
COc1ccccc1N1CCN(S(=O)(=O)c2ccc3c(c2)n(C)c(=O)c(=O)n3C)CC1	none (no result: LRH-1 inv ag, NCOA3 inh, SRC1 inh)
CCOc1cc(/C=C2\CN(CC)C/C(=C\c3ccc(O)c(OCC)c3)C2=O)ccc1O	NR2F2 inh 79 | VP16 Luc counter 48 | COUP-TFII conf 72
Cc1cccc[n+]1CCCCCCCCCC[n+]1ccccc1C	none
CCN(C(=O)Cn1nnc(-c2ccncc2)n1)c1ccccc1	none (no result: LRH-1 inv ag, NCOA3 inh, SRC1 inh)
CCN1/C(=C/c2sc(-c3ccccc3C)c[n+]2C)Sc2ccccc21	LRH-1 inv ag 90, NR2F2 inh 90, NCOA3 inh 80 | VP16 Luc counter 16 | COUP-TFII conf 86
Cc1cc(/C=C2/SC(=S)N(c3ccc([N+](=O)[O-])cc3)C2=O)c(C)n1-c1cccnc1	none
O=C(CCN1C(=O)/C(=C/c2ccccc2Cl)SC1=S)NNC(=O)c1cccnc1	none
Cn1nnnc1NCc1cccc(Cl)c1	none
Cn1nc(-c2ccccn2)nc2c(=O)n(C)c(=O)nc1-2	LRH-1 inv ag 83.6, NR2F2 inh 53.7, NCOA3 inh 93.2, SRC1 inh 89.3 | VP16 Luc counter 30.3 | COUP-TFII conf inactive
COc1ccccc1/C=C/C(=O)OCC(=O)N1CCCCC1	none
O=C(Nc1cccc2ncccc12)c1ccc(OCc2ccccc2)cc1	NR2F2 inh 43 | VP16 Luc counter inactive | COUP-TFII conf inactive
CCCCCCCCNc1ncnc2ccccc12	none (no result: NR2F2 inh, NCOA2 inhibitor)
CCCCOc1ccc(C(=O)Nc2ccncc2)cc1	NR2F2 inh 51 | VP16 Luc counter inactive | COUP-TFII conf inactive
CCn1nc(C)c(CNC(=O)c2ccc(OC3CCN(Cc4ccccn4)CC3)cc2)c1C	NR2F2 inh 58 | VP16 Luc counter 16 | COUP-TFII conf 66
CCOC(=O)CC[C@@H]1CC[C@]2(CCCN(Cc3nccs3)C2)O1	none (no result: LRH-1 inv ag, NCOA3 inh, SRC1 inh)
CC(=O)Oc1c(Cl)cc(N(C(C)=O)S(=O)(=O)c2ccccc2)c2ccccc12	NR2F2 inh 53 | VP16 Luc counter 28 | COUP-TFII conf inactive
CCc1ccccc1-c1cc(C(C)=O)c2n(c1=O)CCC2	none (no result: LRH-1 inv ag, NCOA3 inh, SRC1 inh)
